The whole screen tested about 94,000 compounds, of which about 6,200 (6.6%) were called active. Roughly 31% stayed inconclusive and do not appear here. The sample holds actives, similar compounds and a random draw of the others, so the mix is not that of the screen. Unmarked numbers belong to inactive results. The call rests on the fitted dose curve; in most records, active means well fitted inhibition curve with a large enough effect; inconclusive means small, poorly fitted or top-dose-only effect; inactive means flat fitted curve, though single readings scatter.
test: Cytotoxic Profiling in HEK 293 Cell Line of Diverse Libraries Using Quantitative High-Throughput Screening; settings: HEK 293 viability, ATP luminescence (CellTiter-Glo), 48-72 h; series mostly up to 115 µM; activity change, negative = cytotoxicity: at the top concentration; further: nearly all actives have a fitted effect of over 60% in size
Summary of the method: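 250 HEK 293 cells/well; compound by pintool; incubated 48 or 72 hr at 37 degree Celsius; CellTiter-Glo added, 10 min RT, luminescence imaged.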
On the % scale 0 is the no-effect control and ±100 the full control effect; potency means the concentration at half of the fitted maximal effect.

In the case of `CC1(C)[C@H](Cc2cc(CC3CCCCC3)on2)C[C@@H]1NC(=O)C1CCC1`, the Potency is reported as 35.5 µM (active).
For `CC1(C)[C@H](Cc2cc(CC3CCCCC3)on2)C[C@@H]1NC1CCOCC1`, the Potency was 28.2 µM (active).
For `CCC(CC)C(=O)N[C@H]1C[C@@H](Cc2cc(COc3ccccc3)on2)C1(C)C`, the Potency was 31.6 µM (active).
In the case of `COCC1CN(C2CCC2)CC12CCN(C(=O)CCc1ccccc1)CC2` (stereo not drawn), the Potency is reported as 31.6 µM (active).
For `Cc1ccc(OCc2nc(C3CCN(C(=O)c4noc(C)c4CN4CCCCC4)CC3)no2)cc1`, the Potency was 31.6 µM (active).
With `COc1ccc2c(c1)CCc1c-2n[nH]c1C(=O)N1CCC(c2noc(COc3ccc(C)cc3)n2)CC1` the Potency was 22.4 µM (active).
For `COc1ccc(S(=O)(=O)N2CCc3c(C(=O)NCc4ccncc4)cccc32)cc1`, the Potency was 35.5 µM (active).
In the case of `COc1ccc(S(=O)(=O)N2CCc3c(C(=O)NCCc4ccccn4)cccc32)cc1`, the Potency is reported as 44.7 µM (active).

Point of comparison: `O=C(NCc1c[nH]c2ncccc12)c1ccccn1`, “activity change, negative = cytotoxicity” value -22.3% [at 172 µM]. Against it:
- CN(Cc1ccccc1)Cc1cc(CC2(NCc3ccc(CO)o3)COC2)no1 — higher, -11.7% [at 172 µM]
- C#CCNC(=O)C1CN(c2ccc(OC)cc2)C(=O)N1 (stereo not drawn) — lower, -25.2% [at 172 µM]

For `O=C(O)C[C@@H]1CCN(S(=O)(=O)c2ccccc2)C[C@@H]1CC1=NCCc2cc(F)ccc21`, the “outcome” value was “inactive”.
With `COc1ccc(C(=O)N2CCC([C@@H]3CNC[C@H]3CO)CC2)cc1OC` the “outcome” value was “inactive”.
For `COCC1CN(C2CCC2)CC12CCN(C(=O)C1CCN(C(C)=O)CC1)CC2` (stereo not drawn), the “outcome” value was “inactive”.
With `COCc1nc(C2CCN(C(=O)c3ccoc3)C2)no1` (stereo not drawn) the “outcome” value was “inactive”.
With `CCC(C)NC(=O)C1COC2(CCN(C(=O)CC(C)(C)C)CC2)N1C(=O)c1cccc(OC)c1` (stereo not drawn) the “outcome” value was “inactive”.
In the case of `COCCCn1c(=O)c(C(=O)N2CCN(C(=O)c3ccccc3)CC2)nc2cccnc21`, the “outcome” value is reported as “inactive”.

Point of comparison: `c1ccc(-c2nc(C3CCOCC3)nn2CC2COCCO2)cc1` (stereo not drawn), “activity change, negative = cytotoxicity” value 4.62%. Against it:
- O=C(NC1CCN(C(=O)N2CC3CC(C2)[C@H]2CCCC(=O)N2C3)CC1)c1ccsc1 (stereo partly drawn) — higher, 6.66%
- O=C(c1ccccc1F)N1CCC2(CC1)N(c1ccccc1)C(=O)CS2(=O)=O — lower, 1.12%
- O=C(NCc1ccccc1-n1cncn1)C1CC(=O)N(Cc2ccccn2)C1 (stereo not drawn) — lower, -7.73%
- Cc1cccc(Cl)c1NC(=O)Cn1c(C)cc2nc3n(c(=O)c21)CCCCC3 — lower, -4.66%
- COc1ccccc1C(=O)NCC1Cn2cccc2C(=O)N1Cc1cccnc1 (stereo not drawn) — lower, -6.07%
- COCc1nnc2n1CCC(NC(=O)CCc1c(C)nn(C)c1C)CC2 (stereo not drawn) — lower, -4.91%
- CC(C)NC(=O)NC1CCN(c2ccc3nnc(-c4ccccc4)n3n2)C1 (stereo not drawn) — lower, -25.3%
- COc1cc(OC)c(NC(=O)N2CCCC2c2nncn2C2CCCC2)cc1Cl (stereo not drawn) — lower, -4.17%
- O=C(Nc1ccccc1)N1CCc2nc(-c3ccccc3)nc(-c3ccc(Cl)cc3)c2C1 — lower, -24.8%
- COCCOCC(=O)N1CCCC(c2nc(-c3cccnc3)no2)CCNC(=O)CC1 (stereo not drawn) — lower, -1.25%
- CC(c1cccs1)N(C)[S+](=O)([O-])c1cccc(C(F)(F)F)c1 (stereo not drawn) — lower, -22.4%
- COCC(=O)NC1CCC12CCN(C(=O)CCCc1ccccc1)CC2 (stereo not drawn) — lower, 1.14%
- COCc1nc(C2CCN(C(=O)c3ccn[nH]3)C2)no1 (stereo not drawn) — lower, -5.05%
- COCCOCc1nc(C2CCN(C(=O)c3ccncc3)CC2)no1 — lower, -0.248%
- CCOc1ccc(C(=O)N2CCCC(c3noc(COC)n3)C2)cc1 (stereo not drawn) — lower, -5.23%
- COc1ccc(S(=O)(=O)N2CCC(N(C(=O)C3CC3)C3CCOCC3)CC2)cc1 — lower, 0.262%
- COCc1cc(=O)n(CC(=O)Nc2ccc(C)cc2)c(N2CCOCC2)n1 — higher, 7.31%
- CN(Cc1ccc(OC(F)(F)F)cc1)C(=O)C1(C)CCOCC1 — lower, -28%
- CNC(=O)c1cc[nH]c1C1CCCN(C(=O)c2noc(C)c2Cn2cccn2)C1 (stereo not drawn) — lower, -12.4%
- COc1cccc(C(=O)N2C(C(=O)NC3CC3)COC23CCN(C(=O)c2ccc(F)cc2)CC3)c1 (stereo not drawn) — lower, -9.44%
- O=C(CCC[C@@H]1[C@H]2CCCN3CCC[C@@H](CN1C(=O)c1cccnc1)[C@@H]23)NCCCc1ccccc1 — lower, -21.4%
- COCC1CCCCN1c1ccc(C(=O)NCCCc2ccccn2)cn1 (stereo not drawn) — lower, -13.6%
- COc1ccc(S(=O)(=O)N2[C@@H]3CC[C@H]2CC(NC(=O)c2ccncc2)C3)cc1 (stereo partly drawn) — lower, -14.8%
- Cc1ccc(C)c(CNC(=O)c2ccc3c(c2)N(S(=O)(=O)c2ccccc2)CC3)c1 — lower, -28.2%
- COc1ccc(-c2nc(C(C)C)nc3c2CCN(C(=O)Cc2ccccn2)CC3)cc1 — lower, -14.6%
- CCCNC(=O)N(C1CCOCC1)C1CCN(C(=O)c2ccc(F)c(F)c2)CC1 — higher, 12.2%
- Cc1cccc(OCC(=O)N2CCCC(n3cc(-c4noc(C)n4)nn3)C2)c1 (stereo not drawn) — lower, -2.11%
- C=CCNC(=O)C(NC(=O)c1cccc(OC)c1)C1CCN(C(=O)c2ccccc2F)CC1 (stereo not drawn) — lower, -9.02%
- CNC(=O)c1cc(C2CC2)nc2onc(C3CCCN(C(=O)C4CC4)C3)c12 (stereo not drawn) — lower, -20.2%
- CN1Cc2ccc(CN(C)C(=O)C3CCN(Cc4ccco4)CC3)cc2C1 — lower, -4.77%

From PubChem BioAssay AID1345083 (National Center for Advancing Translational Sciences (NCATS), 2018)
